# Assay results reported in PubChem BioAssay (NCATS).
# The source made the active and inactive calls. Unless noted, calls follow the shape of the dose curve; as a rule, active = well fitted curve in the direction sought with a large enough effect; inconclusive = small, poorly fitted or top-dose-only effect, or another doubt; inactive = no such curve, though single readings can be large; an effect the other way counts as inactive or inconclusive.
# Biological target: Pyruvate kinase PKM (Homo sapiens) (UniProt P14618)
# Assay: qHTS Assay for Activators of Human Muscle Pyruvate Kinase (AID 954; active = well fitted curve in the direction sought with a large enough effect, not every such curve was filed as active;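 also: 0% = uninhibited enzyme and -100% = no enzyme or full thiadiazolimine inhibition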)
# Details: purified human muscle pyruvate kinase, luciferase-coupled luminescence, 1 h; series mostly up to 57.5 µM; activity change, negative = inhibition: at the top concentration
# How it was run: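 Compound pinned into substrate mix (0.5 mM PEP, 0.1 mM ADP), then 0.1 nM PKM2 added; 1 h, RT. Stop/detection luciferase reagent added, luminescence read. Normalized to no-inhibition and no-enzyme or reference-inhibitor controls.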
# Pyruvate kinase PKM (Homo sapiens), sequence (P14618 whole entry, looked up): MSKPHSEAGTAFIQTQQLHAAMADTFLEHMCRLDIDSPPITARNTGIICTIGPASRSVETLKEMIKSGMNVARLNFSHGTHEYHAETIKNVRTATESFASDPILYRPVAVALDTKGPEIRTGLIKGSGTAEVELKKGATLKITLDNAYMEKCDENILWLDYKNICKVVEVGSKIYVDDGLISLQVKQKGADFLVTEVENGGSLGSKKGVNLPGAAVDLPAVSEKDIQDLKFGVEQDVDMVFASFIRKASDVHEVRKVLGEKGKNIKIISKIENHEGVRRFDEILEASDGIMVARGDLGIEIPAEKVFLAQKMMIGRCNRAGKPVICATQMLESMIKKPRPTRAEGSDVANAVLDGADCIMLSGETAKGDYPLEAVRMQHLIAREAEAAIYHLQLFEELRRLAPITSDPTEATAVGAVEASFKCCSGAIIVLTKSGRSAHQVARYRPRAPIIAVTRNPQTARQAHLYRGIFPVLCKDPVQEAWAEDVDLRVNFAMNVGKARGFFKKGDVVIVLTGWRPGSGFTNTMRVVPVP
row,SMILES,"activity change, negative = inhibition"
1,CC[C@]1(O)C[C@H]2CN(CCc3c([nH]c4ccccc34)[C@](C(=O)OC)(c3cc4c(cc3OC)N(C)[C@@H]3[C@](O)(C(=O)OC)[C@H](OC(C)=O)[C@]5(CC)C=CCN6CC[C@]43[C@@H]65)C2)C1,8.53% (inactive)
2,CN1CCc2cc(O)c(O)cc2[C@H](c2ccccc2)C1,-5.53% (inactive)
3,O=C(/C=C\c1ccc(O)cc1)c1ccc(O)cc1O,-67.1% (inactive)
4,FC(F)(F)c1cc(CO[C@@H]2CCCN[C@H]2c2ccccc2)cc(C(F)(F)F)c1,-6.75% (inactive)

# Biological target: Alpha-galactosidase A (Homo sapiens) (UniProt P06280)
# Assay: Counterscreen for Glucocerebrosidase Inhibitors: qHTS Assay for Human alpha-Galactosidase at pH 4.5 (AID 992); also: 0% is about no effect
# Details: purified enzyme, fluorogenic substrate; series mostly up to 76.9 µM; activity change, negative = inhibition: at the top concentration
# How it was run: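 Steps: enzyme (2 nM final), then compound across 0.7 nM to 77 uM, then 80 uM fluorogenic galactopyranoside substrate; incubate 20 min at room temperature; quench at pH 10; measure fluorescence at 365/440 nm.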
# Alpha-galactosidase A (Homo sapiens), sequence (P06280 whole entry, looked up): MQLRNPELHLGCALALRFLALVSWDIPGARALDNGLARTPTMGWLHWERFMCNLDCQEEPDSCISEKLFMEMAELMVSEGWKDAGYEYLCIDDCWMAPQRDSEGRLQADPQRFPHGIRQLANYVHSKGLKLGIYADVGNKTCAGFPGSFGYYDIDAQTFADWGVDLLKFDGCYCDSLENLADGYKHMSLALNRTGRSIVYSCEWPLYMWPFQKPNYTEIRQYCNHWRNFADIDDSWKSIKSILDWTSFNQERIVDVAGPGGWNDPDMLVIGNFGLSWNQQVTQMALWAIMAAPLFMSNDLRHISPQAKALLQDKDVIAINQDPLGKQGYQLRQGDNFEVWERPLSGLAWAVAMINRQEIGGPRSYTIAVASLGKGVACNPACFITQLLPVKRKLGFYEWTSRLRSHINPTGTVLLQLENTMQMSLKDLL
row,SMILES,"activity change, negative = inhibition"
1,CC[C@]1(O)C[C@H]2CN(CCc3c([nH]c4ccccc34)[C@](C(=O)OC)(c3cc4c(cc3OC)N(C)[C@@H]3[C@](O)(C(=O)OC)[C@H](OC(C)=O)[C@]5(CC)C=CCN6CC[C@]43[C@@H]65)C2)C1,-4.61% (inactive)
2,CN1CCc2cc(O)c(O)cc2[C@H](c2ccccc2)C1,2.1% (inactive)
3,O=C(/C=C\c1ccc(O)cc1)c1ccc(O)cc1O,-11.7% (inactive)
4,FC(F)(F)c1cc(CO[C@@H]2CCCN[C@H]2c2ccccc2)cc(C(F)(F)F)c1,-15.6% (inactive)

# Biological target: alpha-glucosidase (Oryza sativa, rice) (UniProt Q653V4)
# Assay: Counterscreen for Glucocerebrosidase Inhibitors: qHTS Assay for Rice alpha-Glucosidase at pH 5.0 (AID 997);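 also: 0% = full activity with enzyme and -100% = basal without enzyme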
# Details: rice alpha-glucosidase enzyme activity; series mostly up to 76.9 µM; activity change, negative = inhibition: at the top concentration
# How it was run: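 Endpoint fluorogenic assay at pH 5.0: compounds (0.7 nM to 77 uM) titrated against 4 nM rice enzyme and 400 uM 4-MU-alpha-glucoside for 20 min at room temperature; NaOH/glycine stop, read ex 365/em 440 nm, Hill-fitted AC50.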
row,SMILES,"activity change, negative = inhibition"
1,CC[C@]1(O)C[C@H]2CN(CCc3c([nH]c4ccccc34)[C@](C(=O)OC)(c3cc4c(cc3OC)N(C)[C@@H]3[C@](O)(C(=O)OC)[C@H](OC(C)=O)[C@]5(CC)C=CCN6CC[C@]43[C@@H]65)C2)C1,-4.82% (inactive)
2,CN1CCc2cc(O)c(O)cc2[C@H](c2ccccc2)C1,-0.0643% (inactive)
3,O=C(/C=C\c1ccc(O)cc1)c1ccc(O)cc1O,-13.5% (inactive)
4,FC(F)(F)c1cc(CO[C@@H]2CCCN[C@H]2c2ccccc2)cc(C(F)(F)F)c1,-16.4% (inactive)
